An excerpt weighted towards active compounds, which were near 1.7% of everything screened.
mIDH1 inhibitor – blocks human mutant IDH1 R132H enzyme; O75874; IDH1-R132H enzyme, NADPH consumption, diaphorase/resazurin fluorescence; Potency, µM (series often up to 76.6 µM), inactives show at the highest dose activity change, negative = inhibition, usual class: inhibitors; actives 0.093% (n = 390,000); note: % is set by controls: 0 for no effect and ±100 for the full control effect; nearly all actives have a fitted effect of over 65% in size
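IDH1-R132H (0.5 ug/mL) preincubated 30 min with compound, then NADPH (0.016 mM) and alpha-KG (2 mM) added; 80 min at RT, pH 7.5. Remaining NADPH coupled via diaphorase/resazurin to fluorescence (540/590 nm); concentration-response curves normalized to no-enzyme control.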
Glioma ERSR ind – inducers of ER stress response in human glioma cells. Potency, µM, for the others: top-dose activation, hits mostly activators. U87-MG GRP78 promoter luciferase reporter, 16 h. actives 0.02% (n = 420,000); note: series mostly up to about 76 µM; % of control where 0% means no effect; nearly all actives have a fitted effect of over 35% in size
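Stably transfected U87-MG glioma cells carrying a GRP78-based luciferase sensor; 16 h compound incubation. Luminescence end-point read 10 min after Bright-Glo addition at room temperature.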
Apoferritin bind – candidate novel general anesthetic via apoferritin binding; apoferritin/1-aminoanthracene competitive binding, fluorescence; Potency, µM (highest dose often 77.5 µM), inactives show at the top dose activity change, negative = displacement, actives largely listed as inhibitors; actives 0.074% (n = 350,000); AID 485281; note: % is set by controls: 0 for no effect and ±100 for the full control effect; nearly all actives have a fitted effect of over 20% in size
Target sequence (P02791 2-175 limits assumed): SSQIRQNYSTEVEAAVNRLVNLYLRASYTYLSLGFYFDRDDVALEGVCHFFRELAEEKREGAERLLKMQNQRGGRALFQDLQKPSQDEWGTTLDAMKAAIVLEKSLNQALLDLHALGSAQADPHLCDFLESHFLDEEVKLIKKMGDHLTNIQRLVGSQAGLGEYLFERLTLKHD
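In PBS, apoferritin at 10 uM is loaded with 1-AMA from a 50% saturated solution. After 10 min of compound exposure at ambient temperature, reduced 535 nm fluorescence indicates probe displacement.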
rTrxR1 inhibitor – rat TrxR1 inhibition; Potency, µM (highest dose often 114 µM), for inactives: at the highest dose activity change, negative = inhibition, hits mostly inhibitors; actives 1% (n = 390,000); O89049; recombinant rTrxR1, NADPH fluorescence consumption, selenite substrate; note: % is set by controls: 0 for no effect and ±100 for the full control effect; nearly all actives have a fitted effect of over 65% in size
Target sequence (O89049 whole entry, looked up): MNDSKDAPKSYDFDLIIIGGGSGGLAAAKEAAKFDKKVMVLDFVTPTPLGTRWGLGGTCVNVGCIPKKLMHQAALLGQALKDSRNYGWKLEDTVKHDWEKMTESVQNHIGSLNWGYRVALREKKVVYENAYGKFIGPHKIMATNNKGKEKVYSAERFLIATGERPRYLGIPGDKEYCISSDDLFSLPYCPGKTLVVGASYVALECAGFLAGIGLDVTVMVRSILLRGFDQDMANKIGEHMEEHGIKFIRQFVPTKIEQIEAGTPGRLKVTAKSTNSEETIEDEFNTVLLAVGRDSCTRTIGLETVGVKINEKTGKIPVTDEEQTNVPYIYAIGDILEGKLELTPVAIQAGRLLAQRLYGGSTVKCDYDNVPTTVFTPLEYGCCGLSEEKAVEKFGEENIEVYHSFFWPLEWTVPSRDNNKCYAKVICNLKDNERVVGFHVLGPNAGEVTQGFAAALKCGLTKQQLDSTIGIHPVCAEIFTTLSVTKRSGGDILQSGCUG
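Rat TrxR1 (90 nM in the dispensed reagent) was pre-reduced with 400 uM NADPH for 5 min at room temperature, then incubated with compound for 15 min. After 400 uM selenite was added, NADPH fluorescence (Ex 340/Em 450 nm) was followed for 8 min.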
TrxR1 substrate – substrates of rat thioredoxin reductase 1. purified TrxR1 substrate turnover, NADPH consumption readout. AID 588456. Potency, µM (titrated, usually from 114 µM), for inactives: top-dose activity change, negative = substrate turnover. O89049. actives 0.01% (n = 390,000); note: % is set by controls: 0 for no effect and ±100 for the full control effect; nearly all actives have a fitted effect of over 50% in size
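Rat TrxR1, dispensed at 90 nM, was prereduced with 400 uM NADPH (final) for 5 min at ~22 deg C, then incubated with compound 15 min before 400 uM selenite. A first-read NADPH fluorescence drop versus no-compound background flagged substrates.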
12-LOX inh – inhibitors of human 12S-lipoxygenase ALOX12 | purified 12hLO, xylenol orange hydroperoxide absorbance | Potency, µM (top dose mostly 108 µM), for the others: top-dose activity change, negative = inhibition, most hits filed as inhibitors | P18054 | actives 1.1% (n = 580,000); note: % is set by controls: 0 for no effect and ±100 for the full control effect
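Hydroperoxide product was detected by ferrous iron/xylenol orange as the 573 to 405 nm absorbance ratio. Arachidonic acid at 40 uM (final) was turned over for 30 min at room temperature by 150 nM human 12hLO, pH 7.0 Hepes buffer, after 15 min compound preincubation.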
* = called active by the depositor; u = inconclusive; x = no result given; [ ] = remark or other dose. Calls come from the whole dose curve; as a rule, active = well fitted curve in the direction sought with a large enough effect; inconclusive = small, poorly fitted or top-dose-only effect, or another doubt; inactive = no such curve, though single readings can be large; an effect the other way counts as inactive or inconclusive. Potency is the fitted concentration of half-maximal effect.

SMILES	mIDH1 inhibitor	Glioma ERSR ind	Apoferritin bind	rTrxR1 inhibitor	TrxR1 substrate	12-LOX inh
S=c1[nH]nc(COc2ccccc2)n1/N=C/c1ccccc1Br	0%	-1%	-14%	-20%[57.1 µM]	8%[57.1 µM]	u
CCNS(=O)(=O)c1ccc(NC(=S)NCc2ccco2)cc1	2%	-1%	-6%	-2%[57.1 µM]	-6%	-13%
CCOC(=O)c1cnc(-n2nc(C)cc2C)nc1NCCc1ccccc1	1%	1%	u	-3%	1%	45µM*
O=C1C(=Cc2ccco2)CCC1=Cc1ccco1	6%	0%	x	2.8µM*	4%[57.1 µM]	35µM*
COc1cc(OC)c(C#N)c(S(=O)(=O)Cc2ccccc2)c1	12%	-4%	-17%	10%[57.1 µM]	10%[57.1 µM]	45%
CC1=CC(C)(C)Nc2ccc(OC(=O)CN3C(=O)c4cccc5cccc(c45)C3=O)cc21	16%	-6%	-24%	8.9µM*	9%	-21%
O=C(CS(=O)c1ccc(C(F)(F)F)cc1[N+](=O)[O-])Oc1ccc(Cl)cc1 (centres undefined)	0%	-13%	u	50µM*	-12%	-1%
CNC(=O)CCn1ncc2cc(OCc3ccccc3-c3ccccc3COC)ccc21	x	x	x	x	x	1%[176 µM]
COc1cccc(N2C(=O)NC(=NC3CCCCC3)C23CCCN(CC2CC2)C3)c1 (centres undefined)	x	x	x	x	x	8%[6.33 µM]
O=C(CC(=O)Nc1ccccc1F)Nc1ccccc1F	0%	-2%	-5%	89µM*	2%	15%
Cc1ccc([N+](=O)[O-])cc1NS(=O)(=O)c1cccs1	x	x	x	x	x	6%
COc1ccc(NC(=O)CN2CCN(S(=O)(=O)c3ccc(Cl)cc3)CC2)cc1Cl	3%	-4%	-10%	8%[57.1 µM]	-15%	383%
Cc1ccc(OCCn2c(=S)[nH]c3ccccc32)c(C(C)C)c1	-3%	7%	8%	11%	-2%	32µM*
COC(=O)c1ccc(C2c3c(-c4ccccc4O)n[nH]c3C(=O)N2Cc2ccncc2)cc1 (centres undefined)	-14%	2%	4%	16%	-6%	u
CCS(=O)(=O)c1ncc(Cl)c(C(=O)Nc2ccc(S(=O)(=O)N(C)c3ccccc3)cc2)n1	-2%	-19%	-35%	2.8µM*	2%	-7%
O=C1/C(=C/c2ccc(N3CCOCC3)o2)SC(=Nc2ccccc2)N1CCc1c[nH]c2ccccc12	-2%	-15%	u	10µM*	-6%	x
CN(C)CCCN(C(=O)CCS(=O)(=O)c1ccccc1)c1nc2cc3c(cc2s1)OCO3	5%	-14%	-10%	6.3µM*	3%	465%
Cc1nc(NC(=O)COC(=O)/C=C/c2ccco2)c(Cl)cc1Cl	5%	1%	x	40µM*	4%	u
O=C(CC[C@@H]1CNC(=O)[C@@H]2C[C@H](NC(=O)c3ccccc3)CN12)NCc1ccc(F)cc1	x	x	x	x	x	32µM*
CCCCc1nc(NCCNC(=O)c2ccco2)c(C#N)c2c1CSC(C)(C)C2	-3%	1%	-16%	50µM*	77%	-23%
CCCCOC(=O)CCCCCCCCC(=O)OCCCC	x	x	x	x	x	5%[22.9 µM]
O=C(CSc1nc2ccccc2s1)Nc1cc(S(=O)(=O)N2CCOCC2)ccc1O	2%	-5%	3%	-13%	-6%	22µM*
COc1ccccc1OCC(=O)N/N=C/C=C/c1ccc([N+](=O)[O-])o1	2%	-8%	-23%	7.1µM*	-3%	u
Cc1oc(-c2ccccc2F)nc1CS(=O)(=O)CC(=O)NCCN(CC(C)C)CC(C)C	x	x	x	x	x	-26%
CC(=O)c1ccc(NC(=S)Nc2cccc3cnccc23)cc1	3%	-2%	-11%	22µM*	-8%	u
SMILES	mIDH1 inhibitor	Glioma ERSR ind	Apoferritin bind	rTrxR1 inhibitor	TrxR1 substrate	12-LOX inh
O=C(c1ccco1)N1CCN(CCCCOc2cccc3ccccc23)CC1	5%	-6%	-18%	-16%	-9%	45µM*
CCCCCCCCC(=O)c1c(OC)oc(C=O)cc1=O	-2%	-1%	x	x	x	7.1µM*
Cc1cc(C)cc(OC(=O)CS(=O)c2ccc(C(F)(F)F)cc2[N+](=O)[O-])c1 (centres undefined)	-6%	-16%	u	u	-18%	-37%
CCn1nc(C(=O)N(C)Cc2cccc(OC)c2)c2ccccc2c1=O	x	x	x	x	x	5%
CC(C)c1ccc(Nc2c(-c3ccccc3O)nc3cnccn23)cc1	-8%	u	-12%	9%	-3%	u
Cc1[nH]c(C)c(C(=O)/C=C/c2ccc([N+](=O)[O-])cc2)c1C	13%	-6%	u	u	0%	32µM*
COc1ccc(NC(=O)Nc2cccs2)cc1Cl	4%	-1%	-10%	15%	4%	40µM*
Cc1cccc(NC(=O)CSc2nc3cc([N+](=O)[O-])ccc3o2)c1	x	x	x	x	x	32µM*
O=S(=O)(O)Sc1ccccc1	2%	-1%	x	x	x	u
O=C(NC1(C(F)(F)F)C(=O)Nc2c1c(=O)[nH]c(=O)n2-c1ccccc1)c1ccccc1 (centres undefined)	0%	-2%	9%	3%	-6%	u
COc1ccc(Nc2nc(CSc3nnc(-c4ccccc4OC)o3)cs2)cc1	x	x	x	x	x	6%
CCOC(=O)c1cccc(NC(=O)CCS(=O)(=O)c2cccs2)c1	1%	2%	-11%	22µM*	-4%	0%
CC(=O)Oc1oc(-c2ccccc2)nc1/C=N/c1ccccn1	-2%	2%	-7%	7.1µM*	-3%	-17%[57.4 µM]
O=C1NC2c3c(I)sc(I)c3C(=O)C2O1 (centres undefined)	10%	-14%	x	2.5µM*	-2%	u
CC(C)CCNc1nc(-c2ccc3c(c2)NC(=O)CO3)cs1	x	x	x	x	x	16%

Screening data from PubChem.
